# From PubChem BioAssay (EPA / NIEHS)
# Results filed as inconclusive are left out. Calls of active or inactive are those of the source. The calls were made as follows: active = hit-call score of the fitted dose curve at least 0.9, where 1 is the maximum; inconclusive = response in the unintended direction; inactive = score below 0.9.
# How the values were obtained:
# [1] = target: human Protein Tyrosine Phosphatase Receptor Type M (PTPRM), PTPRM (gene 5797) (UniProt P28827); test: NVS_ENZ_hPTPRM: NovaScreen (NVS) Enzymatic Assay for human Protein Tyrosine Phosphatase Receptor Type M (PTPRM) (AID 2283215)
# Procedure: NVS_ENZ_hPTPRM is a biochemical, single-readout assay that uses extracted gene-proteins in a cell-free assay. Measurements were taken 1.33 hours after chemical dosing in a 384-well plate.NVS_ENZ_hPTPRM is one of one assay component(s) measured or calculated from the NVS_ENZ_hPTPRM assay. It is designed to make measurements of enzyme activity, a form of enzyme reporter, as detected with fluorescence intensity signals by Fluorescence and electrophoretic mobility shift technology.Data from the assay component NVS_ENZ_hPTPRM was analyzed into 1 assay endpoint. This assay endpoint, NVS_ENZ_hPTPRM, was analyzed in the positive analysis fitting direction relative to DMSO as the negative control and baseline of activity. Using a type of enzyme reporter, loss-of-signal activity can be used to understand changes in the enzymatic activity as they relate to the gene PTPRM. Furthermore, this assay endpoint can be referred to as a primary readout, because this assay has produced multiple assay endpoints where this one serves a enzymatic activity function. To generalize the intended target to other relatable targets, this assay endpoint is annotated to the phosphatase intended target family, where the subfamily is receptor tyrosine phosphatase. […]
# [2] = target: human Tropomyosin Receptor Kinase A (TRKA), NTRK1 (gene 4914) (UniProt P04629); test: NVS_ENZ_hTrkA: NovaScreen (NVS) Enzymatic Assay for human Tropomyosin Receptor Kinase A (TRKA) (AID 2283224)
# Summary of the method: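 Compounds were screened at 25 uM in duplicate, then concentration series to a 50 uM top for those meeting threshold (e.g. 30% inhibition). Enzyme was recombinant human TrkA, incubated 1 h. Product formation was quantified by fluorescence after mobility-shift separation.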
# [3] = target: human Vascular Endothelial Growth Factor Receptor 3 (VEGFR3), FLT4 (gene 2324) (UniProt P35916); test: NVS_ENZ_hVEGFR3: NovaScreen (NVS) Enzymatic Assay for human Vascular Endothelial Growth Factor Receptor 3 (VEGFR3) (AID 2283229)
# Summary of the method: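 Chemicals first run in duplicate at 25 uM, with actives re-tested in concentration series to a top of 50 uM. Recombinant VEGFR3 activity measured after 1 h via fluorescence with mobility-shift product separation; inhibition fitted relative to DMSO.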
# [4] = target: rat Catechol-O-Methyl Transferase (COMT), Comt (gene 24267) (UniProt P22734); test: NVS_ENZ_rCOMT: NovaScreen (NVS) Enzymatic Assay for rat Catechol-O-Methyl Transferase (COMT) (AID 2283235)
# Summary of the method: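 Rat dorsal striatum extract served as COMT source; product quantified by HPLC/spectrophotometry, read at 0 h after dosing. Primary single-concentration screen at 25 uM, followed by concentration series to a 50 uM maximum.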
# [5] = tested on: bovine Angiotensin II Receptor Type 2 (AT2), gene 407157; test: NVS_GPCR_bAT2: NovaScreen (NVS) G Protein-Coupled Receptor Assay for bovine Angiotensin II Receptor Type 2 (AT2) (AID 2283240)
# Summary of the method: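 Radioligand displacement on bovine cerebellar membranes, 1 hour incubation, filter-based scintillation counting; loss of signal vs DMSO. Duplicate single-point screen at 25 uM, then concentration-response to 50 uM maximum.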
# [6] = target: bovine Dopamine Receptor (DR), Non-selective Binding, DRD1 (gene 281125) (UniProt Q95136); test: NVS_GPCR_bDR_NonSelective: NovaScreen (NVS) G Protein-Coupled Receptor Assay for bovine Dopamine Receptor (DR), Non-selective Binding (AID 2283241)
# Summary of the method: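 Filter-based radioligand binding with bovine striatal membrane, incubated 1 h; DMSO as negative baseline. Initial duplicate single-point test at 25 uM preceded concentration series for actives.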
# [7] = tested on: bovine Histamine 1 Receptor (H1), gene 281231; test: NVS_GPCR_bH1: NovaScreen (NVS) G Protein-Coupled Receptor Assay for bovine Histamine 1 Receptor (H1) (AID 2283246)
# Summary of the method: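 Hits from a 25 uM duplicate primary screen were retested in concentration series (top 50 uM); binding measured as scintillation-counted displacement of radioligand from bovine cerebellar membranes after 1 h, normalised to DMSO.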
# [8] = target: Adenosine receptor A1 (Bos taurus) (UniProt P28190); test: NVS_GPCR_bAdoR_NonSelective: NovaScreen (NVS) G Protein-Coupled Receptor Assay for bovine Adenosine Receptor (AdoR), Non-selective Binding (AID 2283244)
# Summary of the method: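 Cell-free binding with membranes from bovine striatum: radioligand displaced by test chemical, read after 1 h by filtration and scintillation. Single-point 25 uM duplicate primary, 50 uM top concentration in follow-up curves, DMSO baseline.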
# [9] = tested on: guinea pig Leukotriene B4 Receptor (LTB4), gene 100379538; test: NVS_GPCR_gLTB4: NovaScreen (NVS) G Protein-Coupled Receptor Assay for guinea pig Leukotriene B4 Receptor (LTB4) (AID 2283247)
# Summary of the method: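 Membranes from guinea pig spleen incubated 2 h with radioligand and compound; bound counts measured by filtration and scintillation. Screened first at 25 uM in duplicate, then actives titrated to a 50 uM top concentration relative to DMSO.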
# Chain of rat Catechol-O-Methyl Transferase (COMT), Comt (gene 24267) (P22734 whole entry, looked up): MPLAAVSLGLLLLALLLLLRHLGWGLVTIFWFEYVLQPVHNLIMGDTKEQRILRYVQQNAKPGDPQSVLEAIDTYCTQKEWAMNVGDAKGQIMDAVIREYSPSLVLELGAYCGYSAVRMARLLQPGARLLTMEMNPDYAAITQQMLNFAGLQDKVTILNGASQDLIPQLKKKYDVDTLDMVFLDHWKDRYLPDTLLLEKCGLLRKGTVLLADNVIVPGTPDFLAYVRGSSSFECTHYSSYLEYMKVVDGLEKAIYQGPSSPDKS
# Chain of bovine Dopamine Receptor (DR), Non-selective Binding, DRD1 (gene 281125) (Q95136 whole entry, looked up): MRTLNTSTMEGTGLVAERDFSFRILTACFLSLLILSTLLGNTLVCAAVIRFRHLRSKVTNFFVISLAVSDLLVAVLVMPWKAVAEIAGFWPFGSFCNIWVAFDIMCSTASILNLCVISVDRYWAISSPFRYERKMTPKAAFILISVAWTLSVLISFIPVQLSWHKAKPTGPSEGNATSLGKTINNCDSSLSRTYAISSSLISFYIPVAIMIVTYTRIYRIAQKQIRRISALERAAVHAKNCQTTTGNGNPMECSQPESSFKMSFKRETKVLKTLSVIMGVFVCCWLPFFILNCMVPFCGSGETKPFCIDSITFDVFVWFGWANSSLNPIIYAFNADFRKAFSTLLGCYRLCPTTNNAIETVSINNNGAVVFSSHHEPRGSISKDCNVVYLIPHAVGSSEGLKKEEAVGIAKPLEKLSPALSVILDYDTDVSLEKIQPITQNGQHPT
# Chain of human Vascular Endothelial Growth Factor Receptor 3 (VEGFR3), FLT4 (gene 2324) (P35916 whole entry, looked up): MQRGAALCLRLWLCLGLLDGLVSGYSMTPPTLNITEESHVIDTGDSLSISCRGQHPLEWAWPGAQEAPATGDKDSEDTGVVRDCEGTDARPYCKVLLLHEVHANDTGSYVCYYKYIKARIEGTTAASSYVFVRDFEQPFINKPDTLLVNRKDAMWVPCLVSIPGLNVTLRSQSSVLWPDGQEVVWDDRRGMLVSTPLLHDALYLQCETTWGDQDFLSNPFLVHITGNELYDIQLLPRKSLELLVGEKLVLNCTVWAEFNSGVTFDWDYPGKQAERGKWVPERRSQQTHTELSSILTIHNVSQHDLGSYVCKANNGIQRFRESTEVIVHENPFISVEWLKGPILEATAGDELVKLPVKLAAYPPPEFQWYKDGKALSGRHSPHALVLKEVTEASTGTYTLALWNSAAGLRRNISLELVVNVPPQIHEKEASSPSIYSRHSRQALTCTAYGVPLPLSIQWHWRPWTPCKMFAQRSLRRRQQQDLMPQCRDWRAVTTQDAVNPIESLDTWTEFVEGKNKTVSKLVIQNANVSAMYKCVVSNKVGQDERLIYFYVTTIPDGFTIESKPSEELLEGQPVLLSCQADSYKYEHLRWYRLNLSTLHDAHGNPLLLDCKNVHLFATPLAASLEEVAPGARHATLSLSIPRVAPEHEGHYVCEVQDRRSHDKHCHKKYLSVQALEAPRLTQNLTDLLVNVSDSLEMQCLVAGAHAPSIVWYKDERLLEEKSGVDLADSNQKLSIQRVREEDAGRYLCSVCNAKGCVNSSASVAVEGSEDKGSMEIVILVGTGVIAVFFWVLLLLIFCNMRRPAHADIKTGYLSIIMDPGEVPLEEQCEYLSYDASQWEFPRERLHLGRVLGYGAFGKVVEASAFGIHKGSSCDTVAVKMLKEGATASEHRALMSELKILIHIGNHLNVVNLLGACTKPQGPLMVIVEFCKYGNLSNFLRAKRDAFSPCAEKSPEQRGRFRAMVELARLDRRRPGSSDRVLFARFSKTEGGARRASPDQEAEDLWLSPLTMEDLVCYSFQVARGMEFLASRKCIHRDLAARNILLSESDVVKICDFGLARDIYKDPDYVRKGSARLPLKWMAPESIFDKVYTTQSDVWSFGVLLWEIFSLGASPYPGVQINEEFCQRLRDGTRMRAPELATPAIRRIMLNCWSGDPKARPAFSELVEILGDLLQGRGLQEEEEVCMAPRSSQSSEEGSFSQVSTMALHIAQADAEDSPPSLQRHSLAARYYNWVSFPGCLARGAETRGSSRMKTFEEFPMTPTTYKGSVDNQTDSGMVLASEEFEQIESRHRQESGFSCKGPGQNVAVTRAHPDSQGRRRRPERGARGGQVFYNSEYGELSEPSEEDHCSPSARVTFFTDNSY
# Chain of Adenosine receptor A1 (Bos taurus) (P28190 whole entry, looked up): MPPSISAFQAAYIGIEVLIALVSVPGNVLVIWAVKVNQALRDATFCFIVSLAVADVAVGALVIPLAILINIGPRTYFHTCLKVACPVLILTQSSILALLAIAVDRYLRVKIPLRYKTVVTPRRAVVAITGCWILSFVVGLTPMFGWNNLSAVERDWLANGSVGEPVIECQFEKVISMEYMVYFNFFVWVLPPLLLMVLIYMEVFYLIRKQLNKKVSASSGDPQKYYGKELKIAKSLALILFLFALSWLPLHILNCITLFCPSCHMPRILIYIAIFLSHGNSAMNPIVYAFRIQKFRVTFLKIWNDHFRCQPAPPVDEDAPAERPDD
# Chain of human Tropomyosin Receptor Kinase A (TRKA), NTRK1 (gene 4914) (P04629 whole entry, looked up): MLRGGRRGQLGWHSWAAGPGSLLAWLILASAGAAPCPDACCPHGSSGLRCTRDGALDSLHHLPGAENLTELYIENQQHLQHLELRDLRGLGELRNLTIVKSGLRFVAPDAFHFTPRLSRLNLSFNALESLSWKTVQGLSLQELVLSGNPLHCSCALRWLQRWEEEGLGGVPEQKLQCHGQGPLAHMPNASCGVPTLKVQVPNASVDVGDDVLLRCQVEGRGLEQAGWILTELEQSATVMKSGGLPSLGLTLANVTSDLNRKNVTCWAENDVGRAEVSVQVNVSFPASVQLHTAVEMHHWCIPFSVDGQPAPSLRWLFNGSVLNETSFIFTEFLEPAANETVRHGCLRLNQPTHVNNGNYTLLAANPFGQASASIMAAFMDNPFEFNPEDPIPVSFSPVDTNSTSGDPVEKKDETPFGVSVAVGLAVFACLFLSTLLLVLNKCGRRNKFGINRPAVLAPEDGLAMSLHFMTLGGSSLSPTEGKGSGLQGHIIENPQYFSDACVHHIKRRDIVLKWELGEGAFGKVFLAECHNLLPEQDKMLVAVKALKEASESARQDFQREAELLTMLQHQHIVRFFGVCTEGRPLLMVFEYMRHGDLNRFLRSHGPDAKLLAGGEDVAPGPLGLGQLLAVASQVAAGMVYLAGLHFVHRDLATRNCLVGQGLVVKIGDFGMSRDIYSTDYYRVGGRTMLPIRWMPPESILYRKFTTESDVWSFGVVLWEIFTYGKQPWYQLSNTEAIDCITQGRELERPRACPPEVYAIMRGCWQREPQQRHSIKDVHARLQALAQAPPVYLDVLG
# Chain of human Protein Tyrosine Phosphatase Receptor Type M (PTPRM), PTPRM (gene 5797) (P28827 whole entry, looked up): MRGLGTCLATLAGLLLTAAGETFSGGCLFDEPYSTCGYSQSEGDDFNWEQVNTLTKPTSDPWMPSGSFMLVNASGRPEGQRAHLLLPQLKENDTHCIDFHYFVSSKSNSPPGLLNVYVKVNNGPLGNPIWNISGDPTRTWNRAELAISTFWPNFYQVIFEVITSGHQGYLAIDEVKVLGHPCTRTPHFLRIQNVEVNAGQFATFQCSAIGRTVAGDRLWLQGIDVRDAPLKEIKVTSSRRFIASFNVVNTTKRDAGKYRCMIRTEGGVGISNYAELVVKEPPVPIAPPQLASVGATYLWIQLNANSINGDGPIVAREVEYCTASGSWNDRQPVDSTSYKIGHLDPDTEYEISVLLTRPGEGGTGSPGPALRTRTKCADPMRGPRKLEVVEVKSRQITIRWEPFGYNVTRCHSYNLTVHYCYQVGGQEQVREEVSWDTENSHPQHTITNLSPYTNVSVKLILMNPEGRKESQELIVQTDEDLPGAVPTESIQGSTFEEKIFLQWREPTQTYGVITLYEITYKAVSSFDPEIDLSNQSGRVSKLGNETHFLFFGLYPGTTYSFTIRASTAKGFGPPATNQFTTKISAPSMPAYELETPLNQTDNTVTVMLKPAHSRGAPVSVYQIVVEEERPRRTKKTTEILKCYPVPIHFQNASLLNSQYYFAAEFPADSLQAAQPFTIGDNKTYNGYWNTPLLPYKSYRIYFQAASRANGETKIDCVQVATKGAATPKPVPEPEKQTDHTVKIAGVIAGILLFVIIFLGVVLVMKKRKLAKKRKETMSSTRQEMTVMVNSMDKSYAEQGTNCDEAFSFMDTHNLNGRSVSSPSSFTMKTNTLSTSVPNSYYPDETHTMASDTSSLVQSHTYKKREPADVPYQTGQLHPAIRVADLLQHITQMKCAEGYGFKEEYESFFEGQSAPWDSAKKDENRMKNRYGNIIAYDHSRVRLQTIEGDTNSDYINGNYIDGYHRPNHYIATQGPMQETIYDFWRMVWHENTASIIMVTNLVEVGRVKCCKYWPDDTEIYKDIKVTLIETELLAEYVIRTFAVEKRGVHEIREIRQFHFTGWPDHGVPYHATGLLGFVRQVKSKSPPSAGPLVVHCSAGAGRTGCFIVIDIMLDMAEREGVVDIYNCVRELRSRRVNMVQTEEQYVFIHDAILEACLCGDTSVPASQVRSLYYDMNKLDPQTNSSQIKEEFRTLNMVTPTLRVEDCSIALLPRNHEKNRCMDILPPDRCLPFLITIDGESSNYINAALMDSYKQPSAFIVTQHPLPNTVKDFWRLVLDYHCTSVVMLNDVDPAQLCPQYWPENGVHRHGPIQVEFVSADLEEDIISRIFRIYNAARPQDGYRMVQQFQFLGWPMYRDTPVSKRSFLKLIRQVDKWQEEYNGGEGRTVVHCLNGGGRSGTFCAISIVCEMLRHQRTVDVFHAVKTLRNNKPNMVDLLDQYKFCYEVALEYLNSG
compound,measurement,setting,value
O=C(OCCCCCOC(=O)c1ccccc1)c1ccccc1,outcome,[1],inactive
CC1=C(/C=C/C(C)=C/C=C/C(C)=C/CO)C(C)(C)CCC1,outcome,[2],inactive
same,outcome,[3],inactive
same,outcome,[4],inactive
FC(F)(F)C(F)(F)C(F)(F)C(F)(F)C(F)(F)C(F)(F)CCI,outcome,[2],inactive
NCCO,outcome,[3],inactive
COc1cc(-c2nc(NC(=O)c3cc4cc(C)cc(C)c4n3CC(=O)O)sc2CCC2CCCCC2)c(OC)cc1Cl,AC50,[5],29.4 µM (active)
NC(=O)Cn1c(=O)cc(CCN2CCN(c3nccc4sccc34)CC2)c2ccc(F)cc21,AC50,[6],1.26 µM (active)
same,AC50,[7],0.777 µM (active)
CCc1c(C(=O)NN2CCCCC2)nn(-c2ccc(Cl)cc2Cl)c1-c1ccc(Br)cc1,outcome,[8],inactive
Nc1ccccc1N,AC50,[8],9.16 µM (active)
Cc1ccc(C(C)C)c(O)c1,outcome,[7],inactive
Cc1oc(-c2ccccc2)nc1CCOc1cccc2c1ccn2CCC(=O)O,AC50,[9],4.96 µM (active)
O=c1c(O)c(-c2ccc(O)c(O)c2)oc2cc(O)cc(O)c12,AC50,[4],12.4 µM (active)
CCCCC(CC)COC(=O)CC(C(=O)OCC(CC)CCCC)S(=O)(=O)O (stereo not drawn),AC50,[5],19.1 µM (active)
C1CCC(SSC2CCCCC2)CC1,outcome,[6],inactive
Nc1ccc2c(c1)C(=O)c1ccccc1C2=O,outcome,[7],inactive
C[C@]12C=CC(=O)C=C1CC[C@@H]1[C@@H]2C(=O)C[C@@]2(C)[C@H]1CC[C@]2(O)C(=O)CO,outcome,[7],inactive
